PubChem BioAssay (EPA / NIEHS)
“And” between values parts separate entries of the source, which are not always exact repeats. Identical values can stand only once. Results filed as inconclusive are left out. A structure can be active in one record and inactive in another. The source made the active and inactive calls. How the source made its calls, unless noted: active means hit-call score of the fitted dose curve at least 0.9, where 1 is the maximum; inconclusive means response in the unintended direction; inactive means score below 0.9.

Tests used:
[1] = read-out: Thyroid Hormone Responsive (THRSP), THRSP (gene 7069); assay: LTEA_HepaRG_THRSP: Life Technologies and Expression Analysis (LTEA) Assay for Thyroid Hormone Responsive (THRSP) using HepaRG (AID 2283536; active means hit-call score of the fitted dose curve at least 0.9, where 1 is the maximum; inactive means score below 0.9); conditions: mRNA level, 48 h; actives raise or lower the signal
Summary of the method: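 mRNA induction or loss relative to 0.5% DMSO vehicle was fitted bidirectionally across an eight-point curve whose highest exposure was 100 uM. Human HepaRG liver cells received chemicals in duplicate over 48 h before RNA extraction.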

[2] = read-out: Cellular tumor antigen p53 (Homo sapiens) (UniProt P04637); assay: LTEA_HepaRG_TP53: Life Technologies and Expression Analysis (LTEA) Assay for Tumor Protein P53 (TP53) using HepaRG (AID 2283537; active means hit-call score of the fitted dose curve at least 0.9, where 1 is the maximum; inactive means score below 0.9); conditions: mRNA level, 48 h; actives raise or lower the signal
Summary of the method: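 HepaRG, 48 h exposure, top 100 uM, half-log 8-point, 0.5% DMSO vehicle, duplicates. Read: TP53 mRNA by TaqMan qRT-PCR, normalised to ACTB/GAPDH/POLR2A; bidirectional fit vs DMSO.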

[3] = read-out: UDP glucuronosyltransferase (UGT1A1), UGT1A1 (gene 54658); assay: LTEA_HepaRG_UGT1A1: Life Technologies and Expression Analysis (LTEA) Assay for UDP glucuronosyltransferase (UGT1A1) using HepaRG (AID 2283538; active means hit-call score of the fitted dose curve at least 0.9, where 1 is the maximum; inactive means score below 0.9); conditions: mRNA level, 48 h; actives raise or lower the signal
Summary of the method: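 HepaRG cells, 0.5% DMSO vehicle, 48 h exposure in serum-free induction medium to 8-point half-log series topping at 100 uM, in duplicate. UGT1A1 mRNA by Fluidigm qRT-PCR, normalized to ACTB/GAPDH/POLR2A; bidirectional fit versus DMSO.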

[4] = read-out: UDP glucuronosyltransferase (UGT1A6), UGT1A6 (gene 54578); assay: LTEA_HepaRG_UGT1A6: Life Technologies and Expression Analysis (LTEA) Assay for UDP glucuronosyltransferase (UGT1A6) using HepaRG (AID 2283539; active means hit-call score of the fitted dose curve at least 0.9, where 1 is the maximum; inactive means score below 0.9); conditions: mRNA level, 48 h; actives raise or lower the signal
Summary of the method: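 Differentiated HepaRG cells, ~100,000/well, were exposed for 48 h in serum-free induction medium with 0.5% DMSO to 8-point half-log series topping at 100 uM, in duplicate. mRNA measured by Fluidigm TaqMan qRT-PCR, normalized to ACTB, GAPDH and POLR2A.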

[5] = read-out: X-box binding protein 1 (XBP1), XBP1 (gene 7494); assay: LTEA_HepaRG_XBP1: Life Technologies and Expression Analysis (LTEA) Assay for X-box binding protein 1 (XBP1) using HepaRG (AID 2283540; active means hit-call score of the fitted dose curve at least 0.9, where 1 is the maximum; inactive means score below 0.9); conditions: mRNA level, 48 h; actives raise or lower the signal
Summary of the method: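 Differentiated human HepaRG cells in serum-free induction medium exposed 48 h in duplicate to eight half-log concentrations up to 100 uM in 0.5% DMSO. XBP1 mRNA measured by Fluidigm TaqMan qRT-PCR, normalized to ACTB, GAPDH, POLR2A; bidirectional fitting against DMSO.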

[6] = LTEA_HepaRG_LDH_cytotoxicity: Cytotoxicity Assessment in the Life Technologies and Expression Analysis (LTEA) Assay (AID 2283563)
Summary of the method: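 Differentiated HepaRG cells in serum-free induction medium, exposed 48 h in duplicate to 8 half-log concentrations up to 100 uM in 0.5% DMSO. Cytotoxicity from LDH measured in spent medium, fit relative to DMSO.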

[7] = TOX21_p53_BLA_p2_viability: Viability Assessment in the Tox21 HCT-116 p53 Agonism Beta-lactamase Assay, Phase 2 (AID 2283591);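 further: compound exposure lasted 16 h at 37 °C; actives lower the ATP signal meaning cytotoxicity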
Summary of the method: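 Cytotoxicity readout: CellTiter-Glo ATP luminescence, 30 min at room temperature, after the beta-lactamase read. Cells were HCT116 exposed 16 h at 37C to compounds pin-transferred at 217-fold dilution from DMSO stocks.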

[8] = molecular target: Cellular tumor antigen p53 (Homo sapiens) (UniProt P04637); assay: TOX21_p53_BLA_p2_ratio: Tox21 HCT-116 p53 Agonism Beta-lactamase Assay, Ratio, Phase 2 (AID 2283592)
Summary of the method: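 HCT-116 cells with p53-responsive beta-lactamase reporter, 4000 cells/well, preincubated 5 h, then compound in DMSO (217-fold dilution) for 16 h at 37C. CCF4-AM substrate 2 h at room temperature; 460/530 nm emission ratio fitted upward versus DMSO.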

[9] = TOX21_p53_BLA_p3_viability: Viability Assessment in the Tox21 HCT-116 p53 Agonism Beta-lactamase Assay, Phase 3 (AID 2283593);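 further: cells exposed to compound for 16 h before reading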
Summary of the method: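 Cellular ATP was quantified by CellTiter-Glo luminescence, read after 30 min at room temperature. Beforehand, HCT116 cells (4000/well) received compound 5 h post-seeding, 217-fold diluted from DMSO, then incubated 16 h at 37C.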

[10] = ATG_XTT_Cytotoxicity: Cytotoxicity Assessment in the Attagene TRANS-FACTORIAL HepG2 Assay (AID 2283584);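 on AC50: XTT signal for cell number as viability in transfected HepG2 cells; cells exposed to compound for 24 h before reading; active means loss of viability signal versus DMSO baseline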
Summary of the method: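 HepG2 cells transiently transfected with GAL4-UAS multiple reporter units, dosed 24 h; cytotoxicity read by XTT as loss of signal versus DMSO baseline.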

Chain of Cellular tumor antigen p53 (Homo sapiens) (P04637 whole entry, looked up): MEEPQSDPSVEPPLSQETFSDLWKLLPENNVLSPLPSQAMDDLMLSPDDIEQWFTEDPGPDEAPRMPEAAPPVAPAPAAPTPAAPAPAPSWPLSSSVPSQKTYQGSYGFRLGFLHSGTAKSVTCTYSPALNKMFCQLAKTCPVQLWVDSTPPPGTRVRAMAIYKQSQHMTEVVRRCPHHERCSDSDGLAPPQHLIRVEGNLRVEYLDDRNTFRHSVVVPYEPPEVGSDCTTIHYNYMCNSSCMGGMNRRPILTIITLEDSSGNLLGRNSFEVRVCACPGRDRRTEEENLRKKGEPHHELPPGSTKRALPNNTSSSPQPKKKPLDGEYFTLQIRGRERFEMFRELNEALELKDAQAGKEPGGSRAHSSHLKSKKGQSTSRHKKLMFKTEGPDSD

SMILES: O=C(O)c1ccc([N+](=O)[O-])cc1
- outcome [1]: inactive
- outcome [2]: inactive
- outcome [3]: inactive
- outcome [4]: inactive
- outcome [5]: inactive
- outcome [6]: inactive
- outcome [7]: inactive
- outcome [8]: inactive
- outcome [9]: inactive

SMILES: C=CC(=O)OCCOCCOCC
- outcome [10]: inactive
- outcome [7]: inactive
- outcome [8]: inactive

SMILES: CC1CCC2CC1C2(C)C (stereo not drawn)
- outcome [10]: inactive
- outcome [7]: inactive
- outcome [8]: inactive

SMILES: Fc1c(F)c(F)c(Br)c(F)c1F
- outcome [10]: inactive
- outcome [7]: inactive
- outcome [8]: inactive

SMILES: Nc1cc([N+](=O)[O-])ccc1O
- outcome [10]: inactive
- outcome [7]: inactive
- outcome [8]: inactive

SMILES: CCCCNC(=O)NS(=O)(=O)c1ccc(N)cc1
- outcome [10]: inactive
- outcome [7]: inactive
- outcome [8]: inactive

SMILES: O=C=NC1CCC(CC2CCC(N=C=O)CC2)CC1 (stereo not drawn)
- outcome [10]: inactive
- outcome [7]: inactive
- outcome [8]: inactive

SMILES: O=C1c2ccccc2C(=O)N1SC1CCCCC1
- outcome [10]: inactive
- AC50 [7]: 61.2 µM (active)
- outcome [7]: inactive
- AC50 [8]: 81.1 µM (active)
- outcome [8]: inactive
- AC50 [9]: 47.6 µM (active) and 86.6 µM (active)

SMILES: O=P(c1ccccc1)(c1ccccc1)c1ccccc1
- outcome [10]: inactive
- outcome [7]: inactive
- outcome [8]: inactive

SMILES: CNCCCC12CCC(c3ccccc31)c1ccccc12
- outcome [10]: inactive
- AC50 [7]: 64.5 µM (active)
- outcome [7]: inactive
- AC50 [8]: 85.8 µM (active)
- outcome [8]: inactive
- AC50 [9]: 70.4 µM (active)
- outcome [9]: inactive

SMILES: CC(C)(C#N)c1cc(Cn2cncn2)cc(C(C)(C)C#N)c1
- outcome [10]: inactive
- outcome [7]: inactive
- outcome [8]: inactive

SMILES: CCCC(=O)C(C)=O
- outcome [10]: inactive
- outcome [7]: inactive
- outcome [8]: inactive

SMILES: CCCCC(CC)COCCC#N (stereo not drawn)
- outcome [10]: inactive
- outcome [7]: inactive
- outcome [8]: inactive

SMILES: COc1ccc(Nc2ccccc2)c(C)c1
- outcome [10]: inactive
- outcome [7]: inactive
- outcome [8]: inactive

SMILES: CCCCC/C=C/C=C/C=O
- outcome [10]: inactive
- AC50 [7]: 62.9 µM (active)
- outcome [7]: inactive
- outcome [8]: inactive
- AC50 [9]: 86.9 µM (active) and 30.3 µM (active)

SMILES: O=Cc1ccc(F)cc1
- outcome [10]: inactive
- outcome [7]: inactive
- outcome [8]: inactive

SMILES: O=C(O)c1ccc(C(=O)O)cc1
- outcome [10]: inactive
- outcome [7]: inactive
- outcome [8]: inactive

SMILES: O=C1CCc2ccccc2O1
- outcome [10]: inactive
- outcome [7]: inactive
- outcome [8]: inactive

SMILES: CCC(=O)OCCC(C)CCC=C(C)C (stereo not drawn)
- outcome [10]: inactive
- outcome [7]: inactive
- outcome [8]: inactive

SMILES: C=C(C)C(=O)O
- outcome [10]: inactive
- outcome [7]: inactive

SMILES: O=C(O)CN(CCN(CC(=O)O)CC(=O)O)CCN(CC(=O)O)CC(=O)O
- outcome [10]: inactive
- outcome [7]: inactive
- outcome [8]: inactive

SMILES: O=C(O)c1snc(Cl)c1Cl
- outcome [10]: inactive
- outcome [7]: inactive
- outcome [8]: inactive

SMILES: CCc1ccc(C=O)cc1
- outcome [10]: inactive
- outcome [7]: inactive
- outcome [8]: inactive

SMILES: c1ccc(CCCc2ccccn2)cc1
- outcome [10]: inactive
- outcome [7]: inactive
- outcome [8]: inactive

SMILES: Cc1cc(C2(c3cc(C)c(O)cc3C)OS(=O)(=O)c3ccccc32)c(C)cc1O
- outcome [10]: inactive
- outcome [7]: inactive
- outcome [8]: inactive

SMILES: CCN(CC)CCOC(=O)c1ccc(N)cc1
- outcome [10]: inactive
- outcome [7]: inactive
- outcome [8]: inactive

SMILES: CCCCCCCCC
- outcome [10]: inactive
- outcome [7]: inactive
- outcome [8]: inactive

SMILES: CCCCCC=CCC(=O)OC
- outcome [10]: inactive
- outcome [7]: inactive

SMILES: FC1(F)C(F)(F)C(F)(F)C2(F)C(F)(C1(F)F)C(F)(F)C(F)(F)C1(F)C(F)(F)C(F)(F)C(F)(F)C(F)(F)C12F (stereo not drawn)
- outcome [10]: inactive
- outcome [7]: inactive
- outcome [8]: inactive

SMILES: Cc1ccc(O)c(C(C)(C)C)c1
- outcome [10]: inactive
- AC50 [7]: 44.8 µM (active)
- outcome [7]: inactive
- AC50 [8]: 68.4 µM (active)
- outcome [8]: inactive

SMILES: CCCC1CCC(=O)O1 (stereo not drawn)
- outcome [10]: inactive
- outcome [7]: inactive
- outcome [8]: inactive

SMILES: C[C@]12CC[C@H]3[C@@H](CCC4=CC(=O)CC[C@@]43C)[C@@H]1CC[C@@H]2C(=O)CO
- outcome [10]: inactive
- outcome [7]: inactive
- outcome [8]: inactive

SMILES: O=S(=O)(O)c1ccc(O)c2ncccc12
- outcome [10]: inactive
- outcome [7]: inactive

SMILES: CC(C)=CCC/C(C)=C/COC=O
- outcome [10]: inactive
- outcome [7]: inactive
- outcome [8]: inactive

SMILES: O=C1CCCCCCCCCCCCCCO1
- outcome [10]: inactive
- outcome [7]: inactive
- outcome [8]: inactive

SMILES: CCCCCCCCCCCCN
- AC50 [10]: 68.9 µM (active) and 58.2 µM (active)
- AC50 [7]: 51.6 µM (active)
- outcome [7]: inactive
- AC50 [8]: 85 µM (active)
- outcome [8]: inactive
- AC50 [9]: 80.4 µM (active) and 66.7 µM (active)

SMILES: Cc1ccc(C(=O)c2cc(O)c(O)c([N+](=O)[O-])c2)cc1
- outcome [10]: inactive
- AC50 [7]: 53.8 µM (active)
- outcome [7]: inactive
- AC50 [8]: 14.6 µM (active)
- outcome [8]: inactive
- AC50 [9]: 46.1 µM (active)
- outcome [9]: inactive

SMILES: NC(N)=NC(=O)c1nc(Cl)c(N)nc1N
- outcome [10]: inactive
- outcome [7]: inactive
- outcome [8]: inactive
- outcome [9]: inactive

SMILES: CCCCO
- outcome [10]: inactive
- outcome [7]: inactive
- outcome [8]: inactive

SMILES: O=[N+]([O-])c1cc(C(F)(F)F)ccc1Cl
- outcome [10]: inactive
- outcome [7]: inactive
- outcome [8]: inactive

SMILES: O=C(Cl)c1cccc(C(=O)Cl)c1
- outcome [10]: inactive
- outcome [7]: inactive
- AC50 [8]: 46.1 µM (active)
- outcome [8]: inactive
- outcome [9]: inactive

SMILES: CNC(=O)Oc1ccc2c(c1)[C@]1(C)CCN(C)[C@@H]1N2C
- outcome [10]: inactive
- outcome [7]: inactive
- outcome [8]: inactive
- outcome [9]: inactive

SMILES: Nc1cc(Cl)c(O)c(Cl)c1
- outcome [10]: inactive
- outcome [7]: inactive
- outcome [8]: inactive

SMILES: CCCCCCCCCCC(CO)CCCCCCCC (stereo not drawn)
- outcome [10]: inactive
- outcome [7]: inactive
- outcome [8]: inactive
- outcome [9]: inactive
